Bioassay records deposited in PubChem BioAssay by National Center for Advancing Translational Sciences (NCATS).
Nrf2 ARE act = activators of Nrf2 (ARE) signaling. Potency, µM (doses to about 46.1 µM), most hits filed as activators. actives 0.31% (n = 410,000). AID 624171. AREc32 ARE-luciferase reporter (MCF7-derived line), luminescence, 24 h; further: nearly all actives have a fitted effect of over 65% in size
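Steps: seed AREc32_Fluc cells (1000/well, 5% FBS OPTI-MEM); incubate overnight at 37 deg C; add 23 nL compound; incubate 24 hr; add Steady-Glo; hold 30 min RT; read luminescence.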
S2 tox = viability counter-screen for ATXN expression inhibitors | S2 cells (HEK-293 line with an ATXN2-luciferase reporter) viability, CellTiter-Fluor protease fluorescence, 24 h | Potency, µM (highest dose often 56.7 µM), most hits filed as cytotoxic | actives 0.49% (n = 400,000) | AID 651635; further: nearly all actives have a fitted effect of over 40% in size
Nrf2 block = Nrf2 pathway inhibition. A549 ARE-Fluc reporter, luciferase luminescence, 18-24 h. AID 504444. Potency, µM (top dose mostly 46 µM), actives largely listed as inhibitors. actives 2.1% (n = 360,000); further: nearly all actives have a fitted effect of over 60% in size
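Two sequential reads on A549 ARE_Fluc cells exposed to compound for 18-24 h: a CellTiter-Fluor fluorescence read for viability, then a luciferase luminescence read for Nrf2/ARE activity.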
ATXN2 expr inh = ATXN2 expression inhibition; actives 0.72% (n = 360,000); AID 1745845; HEK-293 ATXN2-luciferase reporter, luminescence, 24 h; Potency, µM (highest dose often 57 µM), most hits filed as inhibitors; further: nearly all actives have a fitted effect of over 55% in size
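qHTS (up to 57 uM final) was run with 24 h compound exposure of reporter cells at 37 °C. Each well was multiplexed: SteadyGlo luminescence measured ATXN2-luciferase expression after a fluorogenic Gly-Phe-AFC viability readout (25 uM final).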
A549 viability = A549 cytotoxicity, counter-screen for Nrf2 inhibitors; A549 ARE-Fluc cells, CellTiter-Fluor viability, 18-24 h; Potency, µM (series often up to 46 µM), actives largely listed as inhibitors; actives 0.16% (n = 390,000); AID 504648
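Cytotoxicity counterscreen: CellTiter-Fluor fluorescence was measured in A549 ARE_Fluc cells after 18-24 h of compound exposure in a concentration series. The subsequent BugLite luminescent read reports ARE-luciferase activity.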
Of the large screens only hits and unclear results are named; the others gave an inactive call. Rows were chosen to be rich in hits. Some 2.9% of all compounds tested hit in one or more screens of this group. The call rests on the fitted dose curve; in most records, active means well fitted curve in the direction sought with a large enough effect; inconclusive means small, poorly fitted or top-dose-only effect, or another doubt; inactive means no such curve, though single readings can be large; an effect the other way counts as inactive or inconclusive.

CC[n+]1ccccc1/C=C/c1ccc(N(C)C)cc1	S2 tox inconclusive, Nrf2 block 5.8µM, ATXN2 expr inh inconclusive, A549 viability 10µM
CC(C)(C)OC(=O)NCc1ccc(CNC(=O)c2[nH]cnc2C(=O)N[C@@H](Cc2ccccc2)C(=O)OC(C)(C)C)cc1	Nrf2 block 23µM
Cc1cccc(/C=C/C(=O)c2ccc([N+](=O)[O-])o2)c1	Nrf2 ARE act inconclusive, S2 tox 10µM, Nrf2 block inconclusive, ATXN2 expr inh 10µM, A549 viability inconclusive
Cc1cccc2sc(NC(=O)C3c4ccccc4Oc4ccccc43)nc12	Nrf2 block 21µM
COc1cc2nc(NC(=O)c3ccc(F)cc3Cl)sc(=O)c2cc1OC	Nrf2 block 6.5µM
C=C1CCN(C(C(=O)O)C(C)C)S(=O)(=O)c2ccccc21 (configuration not stated)	none (no result: Nrf2 ARE act, S2 tox, ATXN2 expr inh)
CN(CC(=O)Nc1ccc(Cl)c(C(F)(F)F)c1)C(=O)C1CCN(C(=O)c2ccc(Cl)cc2)CC1	S2 tox inconclusive, Nrf2 block 23.1µM, A549 viability inconclusive (no result: ATXN2 expr inh)
CC(C)NC(=O)CN1C(=O)CCn2nc(-c3cn(C)c4ccccc34)cc21	none (no result: Nrf2 block)
CN(C)CCNC(=O)c1sc2cccc(F)c2c1Cl	none
COc1ccc(C2C(O)C(c3c[nH]c4ccccc34)=NN2C(=O)CCl)cc1 (configuration not stated)	Nrf2 ARE act inconclusive, S2 tox 7.9µM, ATXN2 expr inh 6.3µM
CNC(=O)Nc1ccc(-c2nc(N3CC4CCC(C3)O4)c3cnn(C4CCC5(CC4)OCCO5)c3n2)cc1	none (no result: Nrf2 ARE act, S2 tox, Nrf2 block, A549 viability)
CCN(CC)S(=O)(=O)c1cc(NC(=O)C2CCN(c3ncnc4sc(C)c(C)c34)CC2)ccc1Cl	S2 tox inconclusive, Nrf2 block 11.6µM, ATXN2 expr inh 11.2µM, A549 viability inconclusive
Cc1ccc(NC(=O)Cn2c(=O)n(CC(=O)NCCc3ccccc3)c(=O)c3ccccc32)cc1C	none
N#Cc1cccc(OC2=NS(=O)(=O)c3ccccc32)c1	none (no result: Nrf2 ARE act, S2 tox, ATXN2 expr inh)
CC1C(=O)N2CCCc3cc(S(=O)(=O)NCCc4ccccc4)cc1c32 (configuration not stated)	Nrf2 block 16.4µM
NCC1CCN(c2nc3ccccc3c3c2CCCC3)CC1	S2 tox 28µM, ATXN2 expr inh inconclusive
Nc1ccccc1N1C(=O)c2cccc3cccc(c23)C1=O	Nrf2 ARE act 8.9µM, Nrf2 block inconclusive (no result: ATXN2 expr inh)
COc1ccc(/C=N/NC(=O)c2ccc(CSc3nc(C)cc(C)n3)cc2)c(OC)c1OC	none
COc1ccc(CC(=O)Nc2ccc(-c3cn4cccc(C)c4n3)cc2)cc1OC	Nrf2 block 7.31µM
OC(CNCCc1ccc(C(F)(F)F)cc1)COc1ccc2ccccc2c1 (configuration not stated)	ATXN2 expr inh 28.2µM (no result: S2 tox)
COc1ccc(N2C(=O)CC(Sc3nc4ccccc4s3)C2=O)cc1OC (configuration not stated)	S2 tox 32µM (no result: ATXN2 expr inh)
CCc1cccc2c1Sc1ccccc1CC2N1CCNCC1 (configuration not stated)	A549 viability inconclusive (no result: S2 tox, ATXN2 expr inh)
Nc1nc(Nc2ccccc2F)sc1C(=O)c1ccc(Cl)cc1	Nrf2 block inconclusive
COc1ccc2c(c1)c(=O)c(C(=O)c1ccc(C)cc1)cn2Cc1ccccc1F	S2 tox 25.1µM, ATXN2 expr inh inconclusive, A549 viability inconclusive
Cc1ccccc1OCCCCn1cnc2ccccc21	Nrf2 block 6.51µM
CC(=O)Nc1ccc(SCC(c2ccccc2)N2CCN(CC(C)C)CCC2=O)cc1 (configuration not stated)	none (no result: Nrf2 ARE act, S2 tox, ATXN2 expr inh)
CCCOc1nc2c(c(=O)n(C)c(=O)n2C)n1Cc1cccc2ccccc12	Nrf2 block 18µM
COC(=O)N=Nc1c(O)[nH]c2ccc(Br)cc12	none
COc1ccc(OC)c(NS(=O)(=O)c2ccc(-c3cc(C)no3)s2)c1	none (no result: S2 tox, ATXN2 expr inh)
COc1cccc(CN(C)C(=O)CNC(=O)c2sc3ccccc3c2Cl)c1OC	Nrf2 block 26µM
O=C1C[C@H](c2ccc(-c3ccccc3)cc2)N1S(=O)(=O)c1ccccc1[N+](=O)[O-]	none (no result: Nrf2 ARE act, S2 tox, ATXN2 expr inh)
O=C(CC(=O)c1ccccc1)c1ccccc1	Nrf2 ARE act 14µM
Cc1ccc(S(=O)(=O)N2CC3(O)CN(C(=O)OC(C)C)N(C(=O)OC(C)C)CC3(OC(=O)NCC3CCCCC3)C2)cc1 (configuration not stated)	S2 tox 14µM, ATXN2 expr inh inconclusive (no result: Nrf2 block, A549 viability)
O=C(NCc1cccnc1)/C(=C\c1ccc(-c2ccc(Cl)c(Cl)c2)o1)S(=O)(=O)c1ccccc1	Nrf2 ARE act inconclusive, Nrf2 block 18µM, ATXN2 expr inh 13µM, A549 viability inconclusive (no result: S2 tox)
CC(C)c1cc2c(s1)c1cnn(Cc3ccccc3F)c(=O)c1n2C	Nrf2 block inconclusive (no result: Nrf2 ARE act, S2 tox, ATXN2 expr inh)
Cc1ccc(-c2[nH]ncc2CNCc2ccccc2)cc1	none (no result: Nrf2 ARE act, S2 tox, ATXN2 expr inh)
COc1ccc(/C=C(\C#N)C(=O)Nc2ccccn2)cc1	none
COc1ccc2nc(N=Nc3ccc(O)c4ccccc34)sc2c1	S2 tox 14µM, Nrf2 block inconclusive, ATXN2 expr inh 14µM, A549 viability inconclusive
CCOc1cccc(C(=O)Nc2ccc3oc(-c4cccnc4)nc3c2)c1	S2 tox inconclusive, Nrf2 block 9.2µM, ATXN2 expr inh inconclusive
COc1ccc(/C=C/C(=O)NCC2Cc3cccc(-c4nc(C)cnc4C)c3O2)cc1OC (configuration not stated)	none (no result: Nrf2 ARE act, Nrf2 block, ATXN2 expr inh, A549 viability)
COc1ccc(N2CCN(C(=S)Nc3ccc(C)cc3)CC2)cc1	S2 tox inconclusive
Cc1cc(NCCCCCCCNc2cc(C)nc3cc([N+](=O)[O-])ccc23)c2ccc([N+](=O)[O-])cc2n1	S2 tox 21.2µM, Nrf2 block inconclusive, ATXN2 expr inh inconclusive
S=C(Nc1ccc(Cl)cc1)NC1CCCCC1	none
c1ccc2c(c1)CCc1ccccc1N2	none (no result: Nrf2 ARE act, Nrf2 block, A549 viability)
COc1ccc(Cn2cc(C(=O)c3ccc(F)cc3)c(=O)c3cc4c(cc32)OCCO4)cc1	none
Cc1ccc(S(=O)(=O)N2[C@@H](c3cccc(Cl)c3)C(C(=O)O)=CC[C@H]2c2ccc(Cl)cc2)cc1	S2 tox inconclusive
CCOC(=O)C1CCN(C(=O)Cn2c(=O)cc(C)c3c(C)nn(C)c32)CC1	S2 tox inconclusive
OC[C@H]1O[C@H](O[C@]2(CCl)O[C@H](CCl)[C@@H](O)[C@@H]2O)[C@H](O)[C@@H](O)[C@H]1Cl	none (no result: Nrf2 ARE act, Nrf2 block, A549 viability)
Oc1ccc2ccccc2c1/C=N/Nc1nnc(-c2ncc[nH]2)c2ccccc12	Nrf2 block 5.2µM, ATXN2 expr inh inconclusive (no result: A549 viability)
Cn1c(/C(C#N)=C(\O)c2cc(Cl)sc2Cl)nc2ccccc21	Nrf2 ARE act 1.41µM
CC1CCN(C(=O)CN2C(=O)c3cccc4cccc(c34)C2=O)CC1	Nrf2 ARE act 11µM
c1ccc(-c2c[n+]3c(n2-c2ccccc2)CCC3)cc1	Nrf2 block inconclusive (no result: ATXN2 expr inh)
